According to PubChem BioAssay AID817 (Emory University Molecular Libraries Screening Center, 2007):
Among all 140,000 compounds or so, about 300 (0.21%) were called active.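 Rule for the calls: active = z-score above 3 at both the 24 hr and the 30 hr optical density reads; inactive = the rest, inconclusive results apart.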 Shown is part of a subset that was picked to be rich in actives.

Assay: restorers of sdo1-deficient yeast growth – S. cerevisiae, bone marrow failure model, primary screen (AID 817);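 note: z-score against mean and SD of all compound wells on the same plate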
Settings: S. cerevisiae sdo1-depleted JHY4D growth rescue, at 10 µM, stronger effect = higher value, pdr5 snq2 efflux-pump mutant strain
[1] = OD600, measured here: growth rescue at 24 h

| Compound | z-score (OD600 30 h) | z-score [1] |
| --- | --- | --- |
| COc1cc(OC)cc(C(=O)NCC(=O)OCc2csc(-c3ccccc3)n2)c1 | -0.49 (inactive) | -0.88 |
| N#Cc1ccccc1NC(=O)COc1c(Br)cc(Br)c2cccnc12 | 0.47 (inactive) | 2.32 |
| CCOC(=O)c1c(/N=C/C2C(=O)CC(C)(C)CC2=O)sc(C)c1C | 0.94 (inactive) | 1.36 |
| Cc1ccn(-c2cccc(-n3ccc(C)n3)n2)n1 | -0.06 (inactive) | -0.3 |
| COc1ccccc1-n1c(C)nc2cc(C(=O)NCc3ccc4c(c3)OCO4)ccc21 | -0.72 (inactive) | -1.61 |
| NS(=O)(=O)c1cc(C(=O)NCCOc2ccccc2)c(Cl)cc1Cl | -0.22 (inactive) | -0.02 |
| O=C1NC(c2ccccc2)CCC1(Cl)Cl (stereo unspecified) | 0.83 (inactive) | -0.01 |
| N#C/C(=C\C1=C(N2CCOCC2)C(=C\c2ccccc2)/CC1)C(=O)Nc1ccccc1F | 0.41 (inactive) | 2.72 |
| O=S(=O)(NCC1CCCO1)c1cnc(Cl)c(Cl)c1 (stereo unspecified) | 1.1 (inactive) | 0.93 |
| CC(=O)COc1ccc2c(-c3ccccc3)cc(=O)oc2c1 | -0.11 (inactive) | -0.39 |
| Oc1c(Br)cccc1/C=N/Nc1c(F)c(F)c(F)c(F)c1F | -1.2 (inactive) | -1.07 |
| C=CCc1ccccc1OCC(=O)N/N=C/c1ccccc1OCC | 0.63 (inactive) | 0.43 |
| COc1cc(OC)nc(S(C)(=O)=O)n1 | 3.91 (active) | 4.26 |
| CN(C)C(CNC(=O)c1ccc(S(=O)(=O)NCc2ccco2)cc1)c1ccccc1 (stereo unspecified) | 0.96 (inactive) | 0.68 |
| COc1cc(OC)nc(NC(=O)CCl)n1 | -0.13 (inactive) | -1.15 |
| O=C(CSc1ccc(C(F)(F)F)cc1[N+](=O)[O-])NCCOc1ccccc1 | -0.75 (inactive) | -0.39 |
| O=C(Cc1ccc(-c2ccccc2)cc1)NC(c1ccccc1)c1ccccc1 | -0.71 (inactive) | -0.45 |
| COc1ccc(C(=O)NC2(C(F)(F)F)NC(=O)N(CCCc3ccccc3)C2=O)c(OC)c1OC (stereo unspecified) | -0.49 (inactive) | 0.17 |
| CC(=O)c1cc(-c2ccccc2)n(CCC(=O)NC2CCCCCC2)c1C | -1.63 (inactive) | -1.27 |
| COc1ccc(CC(=O)Nc2cc(S(=O)(=O)N3CCCCC3)ccc2N2CCN(C)CC2)cc1 | 0.01 (inactive) | -0.4 |
| Cc1cc(Cl)ccc1OCCCC(=O)NCc1ccncc1 | -0.45 (inactive) | -0.98 |
| O=[N+]([O-])c1cccc(C2=NCCS2)c1 | 0.63 (inactive) | 0.08 |
| Cc1nc(CC(=O)NNS(=O)(=O)c2ccc(F)c(Cl)c2)cs1 | -0.8 (inactive) | -1.4 |
| CCOc1ccc(C(=O)NC(=S)Nc2ccc(N3CCOCC3)c(Cl)c2)cc1[N+](=O)[O-] | -1.76 (inactive) | -1.28 |
| O=C(NN1C(=O)C2C3C=CC(O3)C2C1=O)c1ccncc1 (stereo unspecified) | 0.24 (inactive) | -0.88 |
| CN1CCN(C(=O)/C(=C\c2cccs2)NC(=O)c2cccs2)CC1 | 0.48 (inactive) | 0.2 |

| Compound | z-score (OD600 30 h) | z-score [1] |
| --- | --- | --- |
| CCOc1ccc(C(=O)NC(=S)Nc2ccc(NC(=O)C(C)C)cc2)cc1[N+](=O)[O-] | -0.64 (inactive) | 0.38 |
| CCOC(=O)c1c(NC(=S)Nc2ccccc2C)sc2c1CCC2 | -0.66 (inactive) | 0.75 |
| CCn1c(/C=N/NC(=O)c2ccc(OC)cc2)nc2ccccc21 | -1.61 (inactive) | -0.95 |
| O=C(NNC1=NCCC1)c1cccc(S(=O)(=O)N2CCCCC2)c1 | 1.39 (inactive) | 1.17 |
| O=C(NC(=S)N1CCN(Cc2ccccc2)CC1)c1ccccc1 | 0.36 (inactive) | 0.18 |
| CCOc1ccc(S(=O)(=O)N/N=C(\C)c2ccc(Cl)c(Cl)c2Cl)cc1 | 1.17 (inactive) | 1.85 |
| CC(=O)Nc1ccc(S(=O)(=O)NC2(C(F)(F)F)C(=O)Nc3c2c(=O)[nH]c(=O)n3Cc2ccccc2)cc1 (stereo unspecified) | 0.9 (inactive) | -0.08 |
| COc1ccc(C(=O)CSc2nnc(NC(=O)C3CC(=O)N(c4cccc(OC)c4)C3)s2)cc1 (stereo unspecified) | -0.16 (inactive) | 0.63 |
| CCOc1cccc2c1OC1(CCCCC1)N1N=C(c3cccnc3)CC21 (stereo unspecified) | 13.5 (active) | 3.28 |
| CC(=O)N1CCN(CC(=O)Nc2ccc(SC(F)F)cc2)CC1 | 1.61 (inactive) | 1.79 |
| CS(=O)(=O)Nc1ccc(C(=O)N2CCCC2)cc1 | 8.85 (active) | 8.64 |
| COc1cccc(-c2nnc(NC(=O)c3ccc(S(=O)(=O)N(CC(C)C)CC(C)C)cc3)o2)c1 | 5.73 (active) | 8.93 |
| FC(F)(F)c1cccc(N/N=C/c2ccccc2)c1 | -1.78 (inactive) | -1.53 |
| Cc1c(C(=O)NCCN2C(=O)S/C(=C\c3cccs3)C2=O)cccc1[N+](=O)[O-] | -0.51 (inactive) | -0.6 |
| Cc1ccc(C(C)C)cc1OCCN1CCCC1 | -1.51 (inactive) | -0.59 |
| Cc1[nH]c2ccccc2c1C(=O)COC(=O)C(C)C | 0.17 (inactive) | -0.5 |
| O=C(CSc1nnc(-c2ccncc2)o1)NCc1ccc(Cl)cc1 | 0.26 (inactive) | -0.05 |
| Cc1cc(C)cc(NC(=S)NCc2ccc(F)cc2)c1 | -0.44 (inactive) | -0.91 |
| CC(C)CNC(=O)CC(NCC(C)C)C(=O)O (stereo unspecified) | 0.7 (inactive) | 0.56 |
| CC(=O)Nc1ccc(SCC(=O)Nc2ccccc2Oc2ccccc2)cc1 | -0.06 (inactive) | -0.09 |
| COc1ccc(/C(C)=N/NC(=O)CCC(=O)Nc2ccc(Cl)cc2Cl)c(OC)c1 | 5.63 (active) | 5.64 |
| CCCn1c(=O)c2c(C(F)(F)F)cc(-c3cccs3)nc2n(CCC)c1=O | 1.32 (inactive) | 2.13 |
| Fc1ccccc1CNC(=S)Nc1ccc(Cl)cc1 | -1.01 (inactive) | -0.89 |
| CN(C)c1ccc(Nc2c3c4c(cccc4n(C)c2=O)C(=O)c2ccccc2-3)cc1 | 12.3 (active) | 10.3 |
| Clc1cccc(CN2COc3c(cc(Cl)c4cccnc34)C2)c1 | -1.42 (inactive) | 1.02 |
| O=C(Nc1ccc(CSc2ccccc2)cc1)c1ccc(CN2CCOCC2)cc1 | -1.65 (inactive) | -1.3 |

| Compound | z-score (OD600 30 h) | z-score [1] |
| --- | --- | --- |
| CCOC(=O)N1CCN(CC(=O)c2c(C)[nH]c3ccccc23)CC1 | -0.21 (inactive) | -1.53 |
| Cc1ccccc1NC(=S)N(CCCN1CCOCC1)Cc1cccs1 | 0.26 (inactive) | 0.42 |
| CCOC(=O)C1=C(c2ccc(OC)cc2)C(=O)c2ccccc2C1=O | -1.39 (inactive) | -0.65 |
| Cc1nnnn1/C(=C\c1ccccc1)C(=O)OCC(=O)N1CC2(C)CC1CC(C)(C)C2 (stereo unspecified) | -1.27 (inactive) | -0.83 |
| CCn1c(SCC(=O)N/N=C/C=C/c2ccccc2[N+](=O)[O-])nnc1-c1ccccc1 | 0.43 (inactive) | -0.06 |
| COc1ccc(COC(=O)N/N=C(\C)CC(=O)Nc2ccc(Cl)cc2)cc1 | -0.6 (inactive) | -0.79 |
| O=C(NC(=O)N1CCOCC1)c1ccccc1 | 0.99 (inactive) | 0.24 |
| COCCCNC(=O)CNC(=S)N(Cc1cc(OC)c(OC)c(OC)c1)C1CCCC1 | 1.27 (inactive) | 0.62 |
| Cc1ccc(-c2nnc(SCC(=O)N/N=C/c3cccs3)n2-c2ccc(C)cc2)cc1 | 0.44 (inactive) | 0.52 |
| CCOc1cc(NC(=S)NCCCOC)c(OCC)cc1NC(=O)c1ccco1 | 0.22 (inactive) | -0.09 |
| CCCCC(NS(=O)(=O)c1ccc(C)cc1)C(=O)Oc1ccc2c3c(c(=O)oc2c1)CCC3 (stereo unspecified) | 3.73 (inactive) | 0.78 |
| S=C(NCCc1ccccc1)NCc1ccccc1Cl | -1.82 (inactive) | -1.22 |
| CC(C)(C)CC(C)(C)NCC(O)COCCOc1ccc(Br)cc1 (stereo unspecified) | -1.47 (inactive) | -1.24 |
| CCC(C)C(=O)Nc1cc([N+](=O)[O-])ccc1Cl (stereo unspecified) | 0.25 (inactive) | -0.26 |
| COc1ccc(OC(C)C(=O)NCCc2nc3ccccc3[nH]2)cc1 (stereo unspecified) | 0.82 (inactive) | -0.04 |
| Cc1ccccc1C1=NC(C(F)(F)F)(C(F)(F)F)c2c(n(-c3ccc(F)cc3)c(=O)[nH]c2=O)N1 | 0.91 (inactive) | 1.23 |
| CN(C)/C(=N\OC(=O)c1ccccc1)c1nonc1N | -0.17 (inactive) | 0.24 |
| COc1cc(OC)c(C(=O)OC(C)C(=O)Nc2cc(C(F)(F)F)ccc2Cl)cc1OC (stereo unspecified) | -0.55 (inactive) | -0.89 |
| O=c1c2sccc2nc(SCc2cc(=O)n3ccccc3n2)n1-c1ccc(Br)cc1 | -0.28 (inactive) | 0.04 |
| O=C(CN1CCN(S(=O)(=O)c2ccc(Br)cc2)CC1)Nc1ccccc1C(=O)c1ccccc1 | -0.96 (inactive) | -0.1 |
| C=CCn1c(SCc2ccc(Cl)c(Cl)c2)nnc1C(CO)NC(=O)c1ccc(OC)cc1 (stereo unspecified) | 0.22 (inactive) | -0.41 |
| CCOc1cccc(OCCCOc2cccc3cccnc23)c1 | -1.11 (inactive) | -0.59 |
| CC1CCCC(NC(=O)COC(=O)[C@@H]2CC(O)CN2S(=O)(=O)c2ccc3c(c2)OCCO3)C1C (stereo partly specified) | 1.03 (inactive) | 1.42 |
| CN(c1ccccc1)S(=O)(=O)c1ccc(Cl)c(C(=O)NCCc2c[nH]c3ccccc23)c1 | 0.35 (inactive) | 0.28 |
| Cc1sc2ncnc(Sc3nc4ccccc4s3)c2c1C | 0.02 (inactive) | -0.34 |
| O=C(/C=C/c1cccc([N+](=O)[O-])c1)NCCSCc1ccco1 | -0.03 (inactive) | -0.07 |
